These results are taken from the supplement of paper PMC10338343.

± gives the standard deviation.

For one assay, the system named is MILI (PIWIL2) piRISC loaded with L1MC piRNA (26 nt). Briefly: pre-steady-state target cleavage rate (min^-1); guide: L1MC piRNA 5'p-UAACUAAAUACUAUGCAAGCUGUAGG; MIWI and MILI are mouse PIWI proteins and EfPiwi is from a freshwater sponge; tags in brackets are library labels; higher = faster piRNA-guided slicing of the target. Particulars: auxiliary factor: 500 nM mouse GTSF1. Here is the method:
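Cleave-'n-Seq: a library of target RNAs (target site embedded in constant flanks, ACAGCATTCCGCGTTAGTGATATCCG... 5' flank; DNA-blocked outside the site) at 0.1 nM was incubated with 1 nM active mouse MILI or MIWI piRISC (synthetic 5'-monophosphorylated piRNA guide) with or without 500 nM mouse GTSF1 at 33 °C for 1 min to 16 h. Uncleaved targets were sequenced and normalised to non-target controls, and the pooled three trials were fitted to a burst-and-steady-state model to give the pre-steady-state cleavage rate (min^-1; k3 is constrained to at most 1e-4). Sequence is the target site only; target names encode pairing extent (gX:gY) and contiguous / 1-mismatch / 2-mismatch / bulge geometry. Fits with R² ≤ 0 are excluded.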
Consider UCCUGGAACACGAUGCAUAGUAUUUUCAAA, for which the “pre-steady-state target cleavage rate” value came to 0.0494 ± 0.017.
For UCCUGGAUGAGCUUGCUUAGUUUUUAGUUA, the “pre-steady-state target cleavage rate” value was 0.0134 ± 0.0052.
In the case of UCCUGGAUGUGCUUCCAUAGUAUUUAGUAA, the “pre-steady-state target cleavage rate” value stood at 0.0304 ± 0.012.
Still for that read-out and setting: for UCCUGGAACAGCAUGCAUAGUAAUUAGUUA the value was 0.225 ± 0.017.
As to UCCUGGAUGUGCUAGCAUAGUAUUUUGUUA, the “pre-steady-state target cleavage rate” value was 0.0587 ± 0.011.
Regarding UCCUCCUACAGCUUGGAUUGUAUUUAGUUA, the “pre-steady-state target cleavage rate” value is 0.165 ± 0.015.
Turning to UCCUCCUAGUGCUUGCAUAGUAUUUACAAA, the “pre-steady-state target cleavage rate” value was 0.0188 ± 0.0067.
UCCUGCUAGAGCUUGCAAAGUAUUUAGUUA: the “pre-steady-state target cleavage rate” value came to 0.112 ± 0.012.
For UCCUGGAACCAGCUUGCAUAGUAUUUAGUUA, the “pre-steady-state target cleavage rate” value is 0.365 ± 0.032.
As to UCCUGGUACAGCUAGCAUAGUAUUUAGAUA, the “pre-steady-state target cleavage rate” value was 0.0905 ± 0.022.
Turning to UCCUGCUUCACCUUGCAUAGUAUUUAGUUA, the “pre-steady-state target cleavage rate” value amounted to 0.228 ± 0.027.
Take UCCUCCUAGAGCUUGCAUACUAUUUAGUUA: the “pre-steady-state target cleavage rate” value turned out to be 0.101 ± 0.018.
Turning to UCCUGGAUGUGCUAGCAUACUAUUUAGUUA, the “pre-steady-state target cleavage rate” value was found to be 0.0195 ± 0.0053.
The same measure, in the same setting: to UCCUGGUACAGCUAGCAUUGUAUUUAGUUA belongs 0.127 ± 0.017.
For the sequence UCCUCCUACAGCUUUGCAUAGUAUUUAGUUA, the “pre-steady-state target cleavage rate” value came to 0.291 ± 0.017.
In the case of UCCUGCUACUGCUUGCAUAGUAAUUAGUUA, the “pre-steady-state target cleavage rate” value was 0.175 ± 0.023.
For the sequence UCCUGGUACAGGUUGCAUACUAUUUAGUUA, the “pre-steady-state target cleavage rate” value amounted to 0.111 ± 0.033.
For UCCUGCUUCAGCUUGCAUAGUAUUUAGAUA, the “pre-steady-state target cleavage rate” value came out at 0.165 ± 0.025.
As for UCCUGGUACAGCUUGCAUAGAUUUUACAAA, the “pre-steady-state target cleavage rate” value is 0.00751 ± 0.0049.
With UCCUGGAUGUCCUUGCAUAGUAUAAAGUUA, the “pre-steady-state target cleavage rate” value stood at 0.0673 ± 0.015.
For the sequence UCCUCCUACUGCUUGCAUAGUAUUAAGUUA, the “pre-steady-state target cleavage rate” value worked out at 0.15 ± 0.018.
Turning to UCCUGGAACAGCUUAGCAUAGUAUUUAGUUA, the “pre-steady-state target cleavage rate” value was found to be 0.27 ± 0.019.
For UCCUGGAUCAACUUGCAUAGUAUUUAGUUA, the “pre-steady-state target cleavage rate” value amounted to 0.265 ± 0.017.

Still in this assay, the particulars now being: auxiliary factor: none (no GTSF1).
For UCCUGGAUGAGCUUGCUUAGUUUUUAGUUA, the “pre-steady-state target cleavage rate” value is 0.00418 ± 0.0026.
As to UCCUGGAACAGCAUGCAUAGUAAUUAGUUA, the “pre-steady-state target cleavage rate” value came out at 0.00873 ± 0.0024.
Same read-out and setting: for UCCUGGAUGUGCUAGCAUAGUAUUUUGUUA the value was 0.00334 ± 0.0025.
Regarding UCCUCCUACAGCUUGGAUUGUAUUUAGUUA, the “pre-steady-state target cleavage rate” value turned out to be 0.00457 ± 0.002.
For UCCUGCUAGAGCUUGCAAAGUAUUUAGUUA, the “pre-steady-state target cleavage rate” value amounted to 0.00382 ± 0.0021.
On the same count and under the same terms, for UCCUGGAACCAGCUUGCAUAGUAUUUAGUUA the value was 0.00736 ± 0.0021; for UCCUGCUUCACCUUGCAUAGUAUUUAGUUA, 0.00696 ± 0.0025.
The same measure, in the same setting: for UCCUGGAUGUGCUAGCAUACUAUUUAGUUA the value was 0.00539 ± 0.002; for UCCUGGUACAGCUAGCAUUGUAUUUAGUUA, 0.00717 ± 0.0034.
As for UCCUCCUACAGCUUUGCAUAGUAUUUAGUUA, the “pre-steady-state target cleavage rate” value came to 0.00758 ± 0.0021.
Turning to UCCUGCUACUGCUUGCAUAGUAAUUAGUUA, the “pre-steady-state target cleavage rate” value was determined as 0.00358 ± 0.0023.
On the same count and under the same terms, for UCCUGGUACAGGUUGCAUACUAUUUAGUUA the value was 0.00543 ± 0.0028; for UCCUGCUUCAGCUUGCAUAGUAUUUAGAUA, 0.00373 ± 0.002; for UCCUGGAUGUCCUUGCAUAGUAUAAAGUUA, 0.00312 ± 0.0028.
Regarding UCCUCCUACUGCUUGCAUAGUAUUAAGUUA, the “pre-steady-state target cleavage rate” value worked out at 0.00292 ± 0.0026.
Take UCCUGGAACAGCUUAGCAUAGUAUUUAGUUA: the “pre-steady-state target cleavage rate” value was found to be 0.00815 ± 0.0027.
With UCCUGGAUCAACUUGCAUAGUAUUUAGUUA, the “pre-steady-state target cleavage rate” value turned out to be 0.00729 ± 0.0025.
